Measured values: PubChem BioAssay AID504333 (National Center for Advancing Translational Sciences (NCATS), 2011)
In all, about 360,000 compounds went through this assay and about 16,000 (4.4%) were called active. Another 9% or so got no clear call; they are omitted. The sample holds actives, similar compounds and a random draw of the others, so the mix is not that of the screen. Calls come from the whole dose curve; as a rule, active = well fitted inhibition curve with a large enough effect; inconclusive = small, poorly fitted or top-dose-only effect; inactive = no such curve, though single readings can be large or run the other way.

molecular target: Bromodomain adjacent to zinc finger domain protein 2B (Homo sapiens) (UniProt Q9UIF8); test: qHTS Assay for Inhibitors of BAZ2B; conditions: AlphaScreen BAZ2B-H3K14Ac peptide displacement; series mostly up to 114 µM; activity change, negative = inhibition: at the top concentration; note: nearly all actives have a fitted effect of over 60% in size
Sequence (Q9UIF8 whole entry, looked up, the tested form may be a part): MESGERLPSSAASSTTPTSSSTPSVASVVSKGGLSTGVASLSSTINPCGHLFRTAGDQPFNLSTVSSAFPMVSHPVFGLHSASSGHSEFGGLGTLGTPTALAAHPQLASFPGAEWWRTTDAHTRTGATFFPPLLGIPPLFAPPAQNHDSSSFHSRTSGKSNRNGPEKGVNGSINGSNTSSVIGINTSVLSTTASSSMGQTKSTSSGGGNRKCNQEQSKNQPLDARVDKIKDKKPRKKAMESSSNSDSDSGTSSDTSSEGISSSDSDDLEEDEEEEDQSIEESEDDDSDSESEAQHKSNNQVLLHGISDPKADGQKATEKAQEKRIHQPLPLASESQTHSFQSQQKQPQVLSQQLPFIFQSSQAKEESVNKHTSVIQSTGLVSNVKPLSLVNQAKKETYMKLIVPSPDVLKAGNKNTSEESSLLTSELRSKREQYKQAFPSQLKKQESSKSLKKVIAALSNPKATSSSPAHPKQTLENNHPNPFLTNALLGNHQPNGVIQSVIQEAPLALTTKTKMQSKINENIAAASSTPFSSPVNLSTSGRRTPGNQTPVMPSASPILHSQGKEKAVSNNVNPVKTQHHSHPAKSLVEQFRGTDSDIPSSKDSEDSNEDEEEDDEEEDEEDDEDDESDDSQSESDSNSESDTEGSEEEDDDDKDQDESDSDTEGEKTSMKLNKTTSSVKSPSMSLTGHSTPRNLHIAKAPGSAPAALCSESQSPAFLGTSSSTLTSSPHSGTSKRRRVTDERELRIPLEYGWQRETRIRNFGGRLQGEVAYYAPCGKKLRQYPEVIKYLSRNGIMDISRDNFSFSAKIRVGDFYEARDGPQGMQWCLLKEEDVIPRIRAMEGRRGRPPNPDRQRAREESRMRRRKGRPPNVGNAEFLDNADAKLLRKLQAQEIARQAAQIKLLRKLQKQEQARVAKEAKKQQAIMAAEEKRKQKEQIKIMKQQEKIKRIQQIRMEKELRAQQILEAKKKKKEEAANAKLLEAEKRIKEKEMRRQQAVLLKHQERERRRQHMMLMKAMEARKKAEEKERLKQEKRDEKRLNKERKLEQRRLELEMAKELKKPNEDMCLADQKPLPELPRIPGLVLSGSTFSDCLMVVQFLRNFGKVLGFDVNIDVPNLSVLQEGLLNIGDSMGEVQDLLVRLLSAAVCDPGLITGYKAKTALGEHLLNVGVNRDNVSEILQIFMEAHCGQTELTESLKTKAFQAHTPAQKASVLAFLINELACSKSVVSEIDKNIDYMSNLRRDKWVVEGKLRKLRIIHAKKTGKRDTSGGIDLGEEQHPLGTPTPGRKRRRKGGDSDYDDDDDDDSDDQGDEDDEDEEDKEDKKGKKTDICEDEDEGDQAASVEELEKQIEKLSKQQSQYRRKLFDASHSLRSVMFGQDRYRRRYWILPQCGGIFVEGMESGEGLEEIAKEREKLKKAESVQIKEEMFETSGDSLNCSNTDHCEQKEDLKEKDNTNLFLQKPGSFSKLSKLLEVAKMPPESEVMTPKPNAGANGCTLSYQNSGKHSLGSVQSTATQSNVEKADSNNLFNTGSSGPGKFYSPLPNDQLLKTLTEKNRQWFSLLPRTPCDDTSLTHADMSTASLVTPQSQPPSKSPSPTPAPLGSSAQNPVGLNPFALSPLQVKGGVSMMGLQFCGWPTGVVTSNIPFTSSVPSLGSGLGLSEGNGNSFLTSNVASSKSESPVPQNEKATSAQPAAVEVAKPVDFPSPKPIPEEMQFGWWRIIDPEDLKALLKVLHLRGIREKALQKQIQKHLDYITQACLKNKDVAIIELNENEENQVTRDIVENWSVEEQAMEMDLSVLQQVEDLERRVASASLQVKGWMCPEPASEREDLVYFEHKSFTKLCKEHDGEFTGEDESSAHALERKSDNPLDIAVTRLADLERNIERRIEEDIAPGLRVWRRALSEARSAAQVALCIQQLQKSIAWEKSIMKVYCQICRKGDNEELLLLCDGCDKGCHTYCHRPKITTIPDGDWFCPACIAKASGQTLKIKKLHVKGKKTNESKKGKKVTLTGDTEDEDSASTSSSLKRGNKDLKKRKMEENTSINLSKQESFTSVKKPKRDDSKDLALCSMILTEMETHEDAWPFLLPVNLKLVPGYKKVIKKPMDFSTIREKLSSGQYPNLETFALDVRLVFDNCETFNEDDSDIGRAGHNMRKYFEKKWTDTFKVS
In short: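 BAZ2B 50 nM plus b-H3(5-23)K14Ac 50 nM, PBS pH 7.4/0.01% Tween-20, 30 min RT; compound added (max 110 uM), 30 min RT; streptavidin donor/Ni-chelate acceptor beads 10 ug/mL final, 20 min dark; AlphaScreen read.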
% is set by controls: 0 for no effect and ±100 for the full control effect; potency is the fitted concentration of half-maximal effect.

Structure (SMILES)	activity change, negative = inhibition	Potency
CCN1CCN(c2nc3c(c(=O)[nH]2)CCC3)CC1	-11.1% (inactive)	
COc1ccc(-c2nn(CCC#N)cc2C(=O)Nc2ccc(C(C)=O)cc2)cc1	0.868% (inactive)	
Cc1c(C(=O)O)cccc1-n1c(C)cc(/C=C2\C(=O)NC(=O)N(c3ccc4c(c3)OCO4)C2=O)c1C		56.2 µM (active)
O=c1c2ccccc2nc(/C=C/c2ccc(F)cc2)n1-c1ccccc1O	-12.3% (inactive)	
O=C(COC(=O)c1ccccc1)Nc1ccccc1Sc1ccccc1	92.9% (inactive)	
CC[N+](C)(CC)CCC[n+]1c(-c2ccccc2)c2cc(N)ccc2c2ccc(N)cc21		44.7 µM (active)
COCCNC(=O)CN1C2CCC1CC(O)(c1cccnc1)C2 (stereo not given)	-1.47% (inactive)	
O=C(OCC1O[C@@H](OC(=O)c2cc(O)c(O)c(O)c2)[C@@H](OC(=O)c2cc(O)c(O)c(O)c2)[C@@H](OC(=O)c2cc(O)c(O)c(O)c2)[C@@H]1OC(=O)c1cc(O)c(O)c(O)c1)c1cc(O)c(O)c(O)c1 (stereo not given in full)		0.708 µM (active)
CCN(CC)C(=O)c1ccc(NC(=O)c2sccc2-c2ccccc2)cc1	-3.49% (inactive)	
CN1CCN(Cc2ccccc2C(F)(F)F)CC1	-2.16% (inactive)	
CN(C)C(=O)Oc1ccc(NC(=O)N2CCOCC2)cc1	-4.05% (inactive)	
O=c1[nH]c(=O)n(CCc2ccc(F)cc2)c(O)c1/C=N/N1CCCCC1	-2.13% (inactive)	
Cc1ccccc1N1C(=O)NC(=O)/C(=C\c2cc(C)n(C)c2C)C1=O	-31% (inactive)	
Cc1ccc(CN2CCCC(C(=O)c3ccc4c(c3)OCO4)C2)cc1C (stereo not given)	-14.9% (inactive)	
CN(C)CC1Oc2ccccc2OC1(O)c1ccccc1 (stereo not given)	1.99% (inactive)	
CN(C)c1ccc(NC(=O)CN2C3CCCC2CC(NC(=O)c2ccccc2)C3)cc1 (stereo not given)		70.8 µM (active)
COC(=O)C1=C(c2ccc(F)cc2OCc2ccccc2)C[C@@H]2CC[C@H]1N2C(=O)NCc1ccc(OC)c(OC)c1	-9.47% (inactive)	
COc1cccc(N2C(=O)NC(=O)/C(=C\c3cn(C)c4ccccc34)C2=O)c1	-0.686% (inactive)	
COC(=O)C1=C(c2ccc(F)cc2OCc2ccccc2)C[C@@H]2CC[C@H]1N2C(=O)NCc1ccc2[nH]ccc2c1	-12.4% (inactive)	
COc1ccccc1NC(=O)N1C[C@@H]2C[C@@H](C1)c1cccc(=O)n1C2	8.13% (inactive)	
Cc1ccc(C2CN(C)CC2C(=O)c2ccc(F)cc2)cc1 (stereo not given)	-13% (inactive)	
Cc1ccccc1NC(=O)COC(=O)c1cc(C)n(C2CC2)c1C	-3.66% (inactive)	
COC(=O)C1=C(c2ccc(F)cc2F)C[C@@H]2CC[C@H]1N2C(=O)NC1CC1	11.4% (inactive)	

Structure (SMILES)	activity change, negative = inhibition	Potency
COC(=O)C1=C(c2ccccc2OCc2ccccc2)C[C@@H]2CC[C@H]1N2C(=O)NCc1ccc(OC)cc1	-6.25% (inactive)	
OC(CNC1CCCCC1)c1ccccc1 (stereo not given)	4.38% (inactive)	
CCOc1ccc(-c2cc(C)[n+](CCN(CC)CC)c(-c3ccc(OCC)cc3)c2)cc1	-12.5% (inactive)	
Cc1cc(=O)oc2c(C)c(OCC(=O)N3CCN(Cc4ccc5c(c4)OCO5)CC3)ccc12	-18.4% [at 57.1 µM] (inactive)	
O=C(Cc1ccc(Cl)cc1)NCCN1CCN(C(=O)Cc2ccc(Cl)cc2)CC1	0.0403% (inactive)	
c1ccc(CC2CCCCN2)cc1 (stereo not given)	3.56% (inactive)	
CCOc1cc(N2CCOCC2)c(OCC)cc1NC(=O)C1=NN(c2cccc(C)c2)C(=O)CC1		8.91 µM (active)
c1cc2c(cc1CCNC1CCCCCC1)OCO2		17.8 µM (active)
Cc1ccc(-n2c(C)cc(/C=C3\C(=O)NC(=O)N(C)C3=O)c2C)cc1C	-28.5% (inactive)	
COC(=O)C1=C(c2ccc(F)cc2OCc2ccccc2)C[C@@H]2CC[C@H]1N2C(=O)NCc1ccc(Cl)cc1	3.65% (inactive)	
O=c1[nH]c(=O)n(-c2ccccc2)c(O)c1C=NC12CN3CN(CN(C3)C1)C2	-7.16% (inactive)	
CN(C)CCN(CC1CCCN(Cc2ccccc2F)C1)C(=O)Cc1ccc(F)c(F)c1 (stereo not given)	0.813% (inactive)	
CC1=CC(=Cc2sc3ccccc3[n+]2C)C=C(C)O1	-25.3% (inactive)	
CC1CCC(N(C)C2CCN(C)CC2)CC1 (stereo not given)	-19.6% (inactive)	
O=C(Cc1ccccc1)N1CCN(C2CCCCCC2)CC1		50.1 µM (active)
O=C1NC(=O)N(c2ccccc2)C(=O)/C1=C/c1ccc([N+](=O)[O-])s1		35.5 µM (active)
Cn1c(O)c(C(=Nc2ccc(F)cc2)c2ccccc2)c(=O)n(C)c1=O	-8.76% (inactive)	
C=CCn1c(O)c(/C=N/N2CCOCC2)c(=O)[nH]c1=S	-10.9% (inactive)	
COc1ccc2[nH]c3c(c2c1)CCN[C@H]3C		44.7 µM (active)
COC(=O)C1=C(c2ccc(-c3ccccc3)c(F)c2)C[C@@H]2CC[C@H]1N2C(=O)NCc1ccc(F)cc1	-1.72% (inactive)	
Cc1cc(N2C(=O)C3CCCN3C2c2ccc(Cl)c(Cl)c2)no1 (stereo not given)	8.95% (inactive)	
CN1CCC(OC(=O)c2cccc(F)c2)CC1	-1.04% (inactive)	
